The list is not random: actives were taken first. Their share in the collection is about 4.4%.
TRHR PAM = qHTS for Small Molecule Agonists and Allosteric Enhancers of Human TRH Receptor: Primary Screen for Enhancers | enhancement, % at 2 µM | 360,000 tested, 0.66% active | TRHR cells, fluo-8 calcium fluorescence, EC20 TRH enhancement; in the data active = enhancement above about 30%
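TRHR-expressing cells loaded with fluo-8 calcium dye were read kinetically (ex 480/em 530) during compound addition, then stimulated with an EC20 of TRH (10 nM final). Enhancement of the Gq-mediated intracellular calcium response was scored.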
D1 antag = Antagonist of Human D 1 Dopamine Receptor: qHTS; D(1A) dopamine receptor (Homo sapiens), P21728; HEK293 TREx D1 cells, calcium flux, dopamine EC80; active compounds read low; activity change, negative = inhibition, % at 10 µM; 360,000 tested, 3.2% active; in the data active = activity change below about -30%
Target sequence (P21728 whole entry, looked up): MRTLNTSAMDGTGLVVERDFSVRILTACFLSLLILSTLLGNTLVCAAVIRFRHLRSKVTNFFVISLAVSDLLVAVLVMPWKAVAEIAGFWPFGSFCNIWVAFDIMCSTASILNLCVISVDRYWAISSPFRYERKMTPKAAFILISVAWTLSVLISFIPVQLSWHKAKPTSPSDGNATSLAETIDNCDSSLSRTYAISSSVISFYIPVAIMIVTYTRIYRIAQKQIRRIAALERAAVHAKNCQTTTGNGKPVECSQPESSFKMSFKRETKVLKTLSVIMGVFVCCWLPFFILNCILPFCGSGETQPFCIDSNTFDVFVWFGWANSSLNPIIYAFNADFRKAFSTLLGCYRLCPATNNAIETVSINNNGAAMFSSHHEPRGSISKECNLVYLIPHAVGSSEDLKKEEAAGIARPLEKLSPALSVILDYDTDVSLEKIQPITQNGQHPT
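After overnight tetracycline induction at 30 C, force-coupled D1 HEK293 cells took up a no-wash calcium dye at room temperature. Compounds were added and monitored 180 s, and the response to EC80 dopamine was then recorded.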
D1 ag = Allosteric Agonists of the Human D1 Dopamine Receptor: qHTS | D(1A) dopamine receptor (Homo sapiens), P21728 | HEK293 T-REx D1 cells, calcium flux, agonist mode | activation, % at 2 µM | 360,000 tested, 1% active | AID 504660, 2011
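Tetracycline-induced HEK293 TREx D1 cells, force-coupled to calcium signalling, were dye-loaded with a no-wash calcium kit. Compound was pin-added after a 10 s baseline. Fluorescence was read kinetically at 1 cycle/s for 180 s, with calcium rises flagged as agonism.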
TRHR ag = qHTS for Small Molecule Agonists and Allosteric Enhancers of Human TRH Receptor: Primary Screen for Agonists; Thyrotropin-releasing hormone receptor (Homo sapiens), P34981; TRHR cells, calcium flux fluo-8, FDSS agonist mode; activation, % at 2 µM; 360,000 tested, 0.18% active; AID 493084, 2011
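Steps: seed TRHR cells overnight; add fluo-8 no-wash Ca dye, RT 30 min–1.5 h; record 10 s baseline; pin-transfer compounds; monitor fluorescence 1 cycle/s for the agonist window. Calcium increases flag candidate agonists.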
D1 potentiator = Potentiators of Human D1 Dopamine Receptor: qHTS | potentiation, % at 10 µM | HEK293 TREx D1 cells, calcium flux, dopamine EC20 potentiation | 360,000 tested, 0.036% active | D(1A) dopamine receptor (Homo sapiens), P21728; in the data active = potentiation above about 30%
USP1 inh = Inhibitors of USP1/UAF1: Primary Screen; Ubiquitin carboxyl-terminal hydrolase 1 (Homo sapiens), O94782; recombinant USP1/UAF1, Ub-Rhodamine cleavage fluorescence; Potency, µM (series often up to 57.1 µM), hits mostly inhibitors; 390,000 tested, 0.23% active; AID 743255, 2014; active = well fitted inhibition curve with a large enough effect; inconclusive = small, poorly fitted or top-dose-only effect; inactive = no such curve, though single readings can be large or run the other way; also: nearly all actives have a fitted effect of over 60% in size
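USP1/UAF1 complex (1 nM) preincubated 15 min at room temperature with compound, then Ub-Rho substrate (150 nM final) added. Kinetic fluorescence at 480/540 nm over 6 reads at 60 s intervals; 50 mM HEPES pH 7.8, 0.5 mM EDTA, 0.1 mg/ml BSA, 1 mM TCEP, 0.01% Tween-20.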
Hits are given with their value; – = inactive; ? = inconclusive; · = no result given. Rule as the data show it, unless noted: active = activation above about 30%; inactive = the rest.

SMILES	TRHR PAM	D1 antag	D1 ag	TRHR ag	D1 potentiator	USP1 inh
O=C(Cc1c(F)cccc1Cl)N1CCOCC1	–	-36	–	–	–	–
CCc1nn2c(=O)cc(COC(=O)CNC(=O)COc3ccc(C)cc3)nc2s1	–	-52	–	–	–	–
COc1ccccc1OCc1cc(C(=O)N2CCCC(OCc3cccnc3)C2)no1 (centres undefined)	–	-36	–	–	–	–
Fc1ccc(F)c(NC(=S)NCCc2ccccc2)c1	–	–	–	–	–	–
CC(=O)NCC1CCCN(Cc2cn(-c3ccccc3F)nc2-c2cc(C)sc2C)C1 (centres undefined)	–	–	–	–	–	–
CCN1CCN(CCCNC(=O)c2ccc3nc(Cc4ccc(OC)cc4)oc3c2)CC1	–	–	–	–	–	–
O=C(c1[nH]c2ccccc2c1Sc1ccc(Cl)cc1)N1CCCCC1	–	–	–	–	–	–
CC1(C)C(=O)OC(c2ccc([N+](=O)[O-])cc2)C(C)(C)C1=O (centres undefined)	–	-32	–	–	–	–
COC(=O)c1sccc1S(=O)(=O)N(CC(=O)NCc1ccc(C)cc1)c1ccc(Cl)cc1	–	–	–	–	–	–
CCOC(=O)N1CCC(N2CCN(S(=O)(=O)c3ccc(OC)cc3)CC2)CC1	–	-36	–	–	–	–
Cc1ccc(NC(=O)C2CCCN(S(=O)(=O)c3ccc(C)cc3)C2)cc1 (centres undefined)	–	–	–	–	–	–
CC(C)c1ccc(NC(=O)Cn2c(=O)oc3cc(S(=O)(=O)N4CCCC4)ccc32)cc1	–	-35.8	–	–	–	–
CCCc1cc(C(=O)N2CCCN(C)CC2)cs1	–	–	–	–	–	–
CN(c1ccccc1)S(=O)(=O)c1ccc2[nH]c(=O)oc2c1	–	–	–	–	–	–
CCOc1ccc(CNC(=O)C2CCN(C(=O)N3CC(CC)Oc4ccc(C)cc43)CC2)cc1OC (centres undefined)	–	–	–	–	–	–
O=[N+]([O-])c1ccc2nc(Cl)nc(-c3ccccc3)c2c1	–	-34	–	–	–	–
COc1ccc(Nc2oc(COc3ccc(Cl)cc3)nc2C#N)cc1	–	–	–	–	–	–
Cc1nc(C)c(-c2csc(Nc3ccc(F)cc3)n2)s1	–	-38	–	–	–	–
COc1ccc(-c2cc(C(C)=O)c(C)n2CCC(=O)Nc2ccc(C)cc2Cl)cc1	–	–	–	–	–	–
COc1cc2oc(=O)c(CC(=O)NCCc3ccccc3)c(C)c2cc1Cl	–	–	–	–	–	–
CC(=O)N1c2ccccc2C(=O)C1N1CCN(c2cccc(C)c2C)CC1 (centres undefined)	–	–	–	–	–	–
Cc1cc(C(=O)N2CCCC(C(=O)c3ccc(Cl)cc3C)C2)no1 (centres undefined)	–	-35	–	–	–	–
c1ccc(N2CCN(c3cnccn3)CC2)nc1	–	-41	–	–	–	–
CCO[C@H]1OC(C(=O)NCc2ccccc2)=C[C@@H](C2CC2)[C@@H]1CCCO	–	-43.6	–	–	–	–
CCC(=O)N1CCc2cc(CNS(=O)(=O)c3ccc(Cl)s3)ccc21	–	–	–	–	–	–
C/C(=N\NC(=O)c1cc(C)nc2ccccc12)c1cccs1	–	–	–	–	–	–
CN1C=CC=C/C1=C1/SC(=S)N(Cc2ccccc2)C1=O	–	–	–	–	–	–
O=c1[nH]c2ccc(S(=O)(=O)N3CCN(S(=O)(=O)c4ccc5c(c4)OCCO5)CC3)cc2[nH]c1=O	–	–	–	–	–	·
Cc1cccc(NC(=S)N(CCN2CCOCC2)Cc2cc3cc4c(cc3[nH]c2=O)OCCO4)c1	34	–	–	–	–	–
O=C(Nc1cccc(-n2cnnn2)c1)c1cc(Cl)ccc1Cl	–	-44	–	–	–	–

Screening results as filed in PubChem BioAssay.
